From the supplement of paper PMC13172266
Counter-ions that a name gives are not always drawn.

Tests used:
Assay in all cases: cell proliferation relative to vehicle (% of vehicle); higher = less growth inhibition
Settings in all cases: 72 h
[1] = test system: U2932 TK216-resistant clone 2
Procedure, shortened: (§1)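 A targeted inhibitor library of 348 compounds was tested on the ABC-DLBCL line U2932, both parental and two clones made resistant to an ETS-targeting agent by repeated exposure over almost a year. Cells were grown at 37°C and 5% CO2 in medium with 10% FBS, then treated at 500 nM or 50 nM for 72 h. MTT was added for 4 h, stopped with 25% SDS, and absorbance was read on a Cytation 3. Proliferation is reported as percent of proliferating cells relative to vehicle (DMSO).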

[2] = test system: U2932 TK216-resistant clone 3
Procedure, shortened: as §1

U2932 parental = test system: U2932 parental
Procedure, shortened: as §1

SMILES	cell proliferation ([1]; 50 nM)	cell proliferation ([1]; 500 nM)	cell proliferation ([2]; 50 nM)	cell proliferation ([2]; 500 nM)	cell proliferation (U2932 parental; 50 nM)	cell proliferation (U2932 parental; 500 nM)
COc1ccc(C2=N[C@H](c3ccc(Cl)cc3)[C@H](c3ccc(Cl)cc3)N2C(=O)N2CCNC(=O)C2)c(OC(C)C)c1 [Nutlin-3b]	105	96.6	100	107	102	99.6
CC(C)c1cc(-c2n[nH]c(=O)n2-c2ccc3c(ccn3C)c2)c(O)cc1O [Ganetespib (STA-9090)]	6.02	4.07	23.7	19.8	4.55	5.59
CCCCC(C=O)NC(=O)C(CC(C)C)NC(=O)C(CC(C)C)NC(C)=O (centres undefined)	107	12.7	106	24.2	103	39.6
COc1cc2ncnc(Oc3ccc(CC(=O)Nc4cnn(C(C)C)c4)cc3)c2cc1OC	100	104	104	98.5	97.7	95.7
CC(C)(C)c1cc(NC(=O)Nc2ccc(-c3cn4c(n3)sc3cc(OCCN5CCOCC5)ccc34)cc2)no1 [Quizartinib (AC220)]	95.7	97.3	95	90.2	101	102
Cc1c(CN2CCN(C(=O)[C@H](C)O)CC2)sc2c(N3CCOCC3)nc(-c3cnc(N)nc3)nc12	79.4	32	82.1	40.6	85	33.4
CNCc1ccc(-c2[nH]c3cc(F)cc4c3c2CCNC4=O)cc1	101	94.9	99.8	108	96.6	93.4
Cn1cnc2c(F)c(Nc3ccc(Br)cc3Cl)c(C(=O)NOCCO)cc21 [Selumetinib (AZD6244)]	106	95.8	97	90.1	99.3	101
NC(=O)Nc1sc(-c2ccc(F)cc2)cc1C(N)=O	109	92.7	106	102	104	99.5
O=c1[nH]cc(F)c(=O)[nH]1 [Fluorouracil (5-Fluoracil, 5-FU)]	102	102	103	106	102	96.2
Cc1cnc(Nc2ccc(N3CCN(C)CC3)cc2)nc1Nc1cccc(S(=O)(=O)NC(C)(C)C)c1	95.6	70.3	90	65.2	89.4	79.5
NC(=O)c1ncn([C@@H]2O[C@H](CO)[C@@H](O)[C@H]2O)c1O [Mizoribine]	104	108	100	99.7	104	102
CO[C@@H](C)Cn1c(=O)n(C)c2cnc3ccc(-c4cncc(C(C)(C)O)c4)cc3c21	79.1	23.8	79.2	30.9	80.4	33.6
CCC[C@H](NC(=O)/C(C#N)=C/c1cccc(Br)n1)c1ccccc1 [Degrasyn (WP1130)]	105	102	106	94.8	92.5	86.4
CCCC(CCC)C(=O)O [Valproic acid sodium salt (Sodium valproate)]	98.2	101	103	94.2	106	97.6
COc1ccc(-c2ccc3ncc4c(c3c2)n(-c2ccc(N3CCNCC3)c(C(F)(F)F)c2)c(=O)n4C)cn1	15.8	-0.777	30.9	0.399	19.7	1.95
C[C@]1(O)C[C@@H](c2nc(-c3ccc4ccc(-c5ccccc5)nc4c3)c3c(N)nccn32)C1 [OSI-906 (Linsitinib)]	104	95.1	95.7	99.4	99.3	99.7
Cc1cc(Nc2cc(N3CCN(C)CC3)nc(/C=C/c3ccccc3)n2)n[nH]1	82	66.1	97.6	48.9	93	46
COc1ccc(-n2c(SCCCN3C(=O)c4cccc5cccc(c45)C3=O)nnc2-c2ccncc2)cc1	106	97.3	104	99.4	94.3	94.5
CCCNC(=O)c1cn2ncnc(Nc3cc(C(=O)NC4CC4)ccc3C)c2c1C	104	98.2	105	103	103	98.7
NC(=O)Nc1cc(-c2cccc(F)c2)sc1C(=O)N[C@H]1CCCNC1	89.8	13.6	91.8	18.9	83	11.5
O=C(Nc1c[nH]nc1-c1nc2ccc(CN3CCOCC3)cc2[nH]1)NC1CC1	90.5	67.5	75.8	60.1	69.3	54.2
Cc1ccc(C(=O)N(CCCN)[C@@H](c2nc3cc(Cl)ccc3c(=O)n2Cc2ccccc2)C(C)C)cc1	13	10.8	7.24	5.07	9.61	10.2
CN(C)CCOc1ccc(-c2nc(-c3ccncc3)c(-c3ccc4c(c3)CC/C4=N\O)[nH]2)cc1	93.3	89.5	96.6	97.4	93.3	94.8
CCc1nc(-c2cccc(C)c2)c(-c2ccnc(NC(=O)c3ccccc3)c2)s1	103	97.7	98.4	103	104	101

SMILES	cell proliferation ([1]; 50 nM)	cell proliferation ([1]; 500 nM)	cell proliferation ([2]; 50 nM)	cell proliferation ([2]; 500 nM)	cell proliferation (U2932 parental; 50 nM)	cell proliferation (U2932 parental; 500 nM)
CO[C@H]1C[C@@H]2CC[C@@H](C)[C@@](O)(O2)C(=O)C(=O)N2CCCC[C@H]2C(=O)O[C@H]([C@H](C)C[C@@H]2CC[C@@H](OC(=O)C(C)(CO)CO)[C@H](OC)C2)CC(=O)[C@H](C)/C=C(\C)[C@@H](O)[C@@H](OC)C(=O)[C@H](C)C[C@H](C)/C=C/C=C/C=C/1C	68.3	64.8	65	65.1	59.6	58.9
COc1cc2c(c(OC)c1OC)-c1c(cc3c(c1OC)OCO3)CC(C)C(C)C2 (centres undefined) [Schisandrin B (Sch B)]	99.1	104	108	97.6	97.2	95.9
CCNC(=O)c1noc(-c2cc(C(C)C)c(O)cc2O)c1-c1ccc(CN2CCOCC2)cc1	4.68	4.69	21.4	21.1	3.32	3.9
Cc1cc(Nc2cc(N3CCN(C)CC3)nc(Sc3ccc(NC(=O)C4CC4)cc3)n2)n[nH]1 [VX-680 (Tozasertib, MK-0457)]	91.1	79.9	72.2	69	64.5	57.8
Oc1c2ccccc2c2c3c(cccc13)N=N2	101	113	105	104	103	101
O=C(NC[C@H](O)CO)c1ccncc1Nc1ccc(I)cc1F	91	88.5	95.7	94.7	92.2	89.5
Cc1cc([C@@H](C)Nc2ccccc2C(=O)O)c2nc(N3CCOCC3)cc(=O)n2c1	107	95	103	95.3	99.9	101
CCCCCCCCCCCCc1ccc(S(=O)(=O)Nc2nncs2)cc1	102	88.7	102	100	101	100
O=C(O)c1ccc(O)c2ncccc12	104	107	101	99.2	106	105
Cc1cc(C(C)Nc2ccccc2)c2nc(N3CCOCC3)cc(=O)n2c1 (centres undefined)	103	101	105	98.3	102	92.9
C[C@@H]1CC(=O)c2c(ccc3c2C(=O)c2cccc(O)c2C3=O)C1	102	98.5	104	92.5	87.5	97
CN(C)Cc1ccc(S(=O)(=O)n2ccc(/C=C/C(=O)NO)c2)cc1 [Resminostat]	99.1	93.8	92	90.4	93.4	84.7
O=c1ncccn1[C@@H]1O[C@H](CO)[C@@H](O)[C@H]1O [Zebularine]	111	95.5	102	99.9	105	102
C[C@@H](N)[C@H]1CC[C@H](C(=O)Nc2ccncc2)CC1	98.8	102	100	103	94.8	97.7
Cc1ccc(F)c(NC(=O)Nc2ccc(-c3cccc4[nH]nc(N)c34)cc2)c1 [Linifanib (ABT-869)]	99.8	93.1	99	95.7	90.6	107
CN(C)C(=N)NC(=N)N [Metformin HCl]	110	102	113	108	99.9	98.9
C=CC(=O)N1C/C(=C\c2ccc([N+](=O)[O-])cc2)C(=O)/C(=C/c2ccc([N+](=O)[O-])cc2)C1	31.4	-1.71	30.7	-2.43	34.3	1.03
Cc1cc(Nc2nc(N[C@@H](C)c3ncc(F)cn3)ncc2Cl)[nH]n1	116	108	105	117	96.7	91.5
CC(=O)Nc1ccc(NC(=S)NC(=O)c2ccc(C(C)(C)C)cc2)cc1 [Tenovin-1]	105	95.1	107	102	102	98.7
CCOC(=O)c1[nH]c2cc(Cl)ccc2c1C(C(=O)NC(C)(C)C)N(C=O)Cc1ccc(Cl)cc1 (centres undefined)	106	92.2	103	95.6	97.7	93.4
N=C1NC(=O)/C(=C/c2ccc(O)cc2)S1 [Mirin]	103	94.6	107	102	90.9	97.3
O=NN(CCCl)C(=O)NC1CCCCC1 [Lomustine]	112	103	111	105	101	114
CN(C)c1nc(N(C)C)nc(N(C)C)n1 [Altretamine]	105	102	106	96.6	97.7	104
CC(C)C(=O)Nc1ccc([N+](=O)[O-])c(C(F)(F)F)c1 [Flutamide]	90.7	87.2	97.2	98.3	89.3	87.6
